HIF-2a inh: HIF-2a reporter inhibitors, primary screen, luminescence, 786-0 RCC cells; 786-0 RCC cells HIF-2a reporter, luciferase luminescence, overnight; inhibition, % at 18.8 µM; 360,000 tested, 0.72% active; AID 624352, 2012;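 active = inhibition of the luminescence signal of 40% or more relative to plate controls, in a single-dose primary screen at 18.75 µM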
EBV LMP1 NFkB: EBV LMP1-driven NF-kappaB luciferase reporter inhibitors, primary screen, cell-based, luminescence, single point; inhibition, % at 12.5 µM; LMP1-induced NF-kappaB luciferase reporter cells; 350,000 tested, 0.69% active; in the data active = inhibition above about 41%;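 note: 0% = neutral control wells and 100% = reference inhibitor control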
Shn3 inh set2: reduction of Shn3 3'UTR firefly luciferase signal, primary screen, Schnurri-3 inhibitor project, cell-based, Clone20 osteoblasts, set 2. Clone20 osteoblast Shn3 3'UTR firefly luciferase, 24 h. inhibition, % at 12.5 µM. 360,000 tested, 0.52% active;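 active = mean inhibition of at least 75% with every replicate also reaching 75%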;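 note: 0% = median of neutral control wells and 100% = pilot-screen positive control compound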
Peg3 promoter: Peg3 promoter-driven luciferase inhibitors, primary screen, cell-based, HeLa, luciferase luminescence; HeLa PEG-Prom luciferase reporter, overnight; inhibition, % at 20 µM; 360,000 tested, 1.7% active;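 active = inhibition of at least 50% at 20 µM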
CF NFkB block: inhibitors of PAF-induced NF-kB signaling, primary screen, cell-based, GFP fluorescence, uHTS; KKLEB NF-kB-GFP reporter, GFP fluorescence overnight; inhibition, % at 5 µM; 360,000 tested, 0.86% active;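 active = at least 50% inhibition at 5 µM, scaled per plate between neutral and stimulator controls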;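 note: PAF is a Pseudomonas aeruginosa culture filtrate used as stimulus; plate controls were PAF-stimulated DMSO wells for no effect and unstimulated DMSO wells for full effect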
KKLEB tox: cytotoxicity in KKLEB CF airway cells, primary screen, cytotoxicity control for CF NF-kB inhibitor project, cell-based, uHTS, fluorescence assay plates; 360,000 tested, 0.36% active; AID 602141, 2011; activity change (cytotoxicity), % at 5 µM; KKLEB CF airway cells viability, ATPlite luminescence, overnight; active compounds read low; cells stimulated with P. aeruginosa culture filtrate;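 active = corrected activity change at or below -50% at 5 µM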
Starred values were filed as active, the others as inactive; x = no result shown; ! = not active in a repeat. Shown are actives, neighbours in structure and some others; about 2.9% of the full set was active somewhere.

SMILES | HIF-2a inh | EBV LMP1 NFkB | Shn3 inh set2 | Peg3 promoter | CF NFkB block | KKLEB tox
O=[N+]([O-])c1c(Cl)c(Cl)c(Cl)c(Cl)c1Cl | 7 | 3 | 7 | 9 | -4 | -13
COC(=O)C1=C(c2ccc(S(C)(=O)=O)cc2)C[C@@H]2CC[C@H]1N2C(=O)NCC1CC1 | 6 | -4 | -9 | 14 | 6 | -2
CCn1nc(-c2cccs2)nc2c(=O)n(C)c(=O)nc1-2 | 80* | 33 | 97* | 118* | 98* | -89*
O=C(CCl)Nc1nccs1 | 5 | 1 | 12 | 23 | -28 | -10
Fc1ccc(CNC2CN3CCC2CC3)cc1 (stereo not drawn) | 13 | 4 | -4 | 11 | -25 | -4
COC1C(C)OC(OC2CC(C)(O)Cc3cc4c(c(O)c32)C(=O)c2c(O)cc3c(c2C4=O)OC2OC3(C)C(O)C(N(C)C)C2O)C(OC)C1(C)OC (stereo not drawn) | 14 | 85* | 3 | 34 | 2 | 4
O=C(c1ccc(Cl)cc1)C1CCCN(Cc2cccc3ncccc23)C1 (stereo not drawn) | 11 | 10 | 86* | 2 | 4 | -12
CN(C)c1ccc(/C=C/c2cc[n+](C)c3ccccc23)cc1 | -11 | 42*! | 81 | 31 | -114 | 2
CC(=O)OC(C)(C)/C=C/C(=O)C(C)(O)C1C(O)CC2(C)C3CC=C4C(CC(O)C(=O)C4(C)C)C3(C)C(=O)CC12C (stereo not drawn) | 78* | 12 | 85 | 97* | 89* | -83*
O=C(NN=Cc1ccc(N(CCCl)CCCl)cc1Cl)c1cccnc1 | -13 | 78* | 6 | 24 | 17 | -10
CC12CCC(=O)C=C1C=CC1C2CCC2(C)C(O)CCC12 (stereo not drawn) | 11 | 7 | 2 | 33 | 14 | -19
CC(NCc1ccccc1C(F)(F)F)C(O)c1ccccc1 (stereo not drawn) | -16 | -5 | -8 | -2 | 7 | -7
Nc1cc(C(=O)Nc2ccccc2F)ccc1N1CC2CC(C1)c1cccc(=O)n1C2 (stereo not drawn) | -35 | -30 | 0 | -28 | -42 | 0
c1ccc2c(c1)[IH]c1ccccc1-2 | 52* | 24 | 91* | 96* | -49 | 0
CCC(C)C(NC(=O)CCCNC(=O)CCC(=O)OC1O[C@H]2OC3(C)CC[C@H]4[C@H](C)CCC(C1C)C24OO3)C(=O)O (stereo partly drawn) | -2 | -55 | 87* | 47 | 7 | 6
Cc1cc(N(CCCl)CCCl)ccc1C=NNC(=O)c1cccnc1 | -25 | 74* | 19 | 2 | -8 | -1
N#Cc1ncc(N=Cc2ccc(N(CCCl)CCCl)cc2)s1 | 8 | 59* | 22 | 7 | 15 | -9
CC(=O)C1CCC2C3CCC4CC(O)CCC4(C)C3C(O)CC12C (stereo not drawn) | 12 | -1 | 16 | 16 | -23 | 5
CC(C)n1c(O)c(C2c3cc(Cl)ccc3Oc3[nH]c(=O)n(C(C)C)c(=O)c32)c(=O)[nH]c1=O (stereo not drawn) | 94* | 0 | 79 | 115* | 91* | 1
c1ccc2c(c1)-c1cccc3cccc-2c13 | -10 | 6 | -14 | -19 | -4 | 8
CCOc1cc(/C=C2\C(=O)NC(=O)N(C)C2=O)cc([N+](=O)[O-])c1O | 16 | -5 | 5 | -23 | 0 | -10
O=C(NN=Cc1ccc(N(CCCl)CCCl)cc1)c1cc(=O)[nH]c(=O)[nH]1 | 2 | 39 | 16 | 10 | -8 | 6

High-throughput results as filed in PubChem.
